Measurements taken from PubChem BioAssay (EPA / NIEHS).
Values joined by “and” are separate entries in the source; they are usually repeats but may differ in a detail not shown here. Equal entries are not always repeated. Inconclusive results are not listed. Active and inactive are the calls of the source. How the source made its calls, unless noted: active means hit-call score of the fitted dose curve at least 0.9, where 1 is the maximum; inconclusive means response in the unintended direction; inactive means score below 0.9.

Target: zebrafish Thyroid Hormone Receptor alpha (TRa), thraa (gene 30670) (UniProt Q98867)
Assay: ATG_zfTRa_XSP2: Attagene TRANS-FACTORIAL Multi-Species (XSP1) HepG2 Assay for zebrafish Thyroid Hormone Receptor alpha (TRa) (AID 2283832);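 further: actives raise zebrafish TRa-Gal4 reporter transcript above DMSO baseline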
In short: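 Chimeric zebrafish TRa-Gal4 activity read in transfected human HepG2 as GAL4-UAS reporter transcripts, 24 h post-dose, via RT-PCR with labeled primer extension and capillary electrophoresis. Medium also carries 3 nM 6-alpha-fluorotestosterone and 1.5 nM norgestrel; DMSO baseline.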

Sequence of zebrafish Thyroid Hormone Receptor alpha (TRa), thraa (gene 30670) (Q98867 whole entry, looked up, the tested form may be a part): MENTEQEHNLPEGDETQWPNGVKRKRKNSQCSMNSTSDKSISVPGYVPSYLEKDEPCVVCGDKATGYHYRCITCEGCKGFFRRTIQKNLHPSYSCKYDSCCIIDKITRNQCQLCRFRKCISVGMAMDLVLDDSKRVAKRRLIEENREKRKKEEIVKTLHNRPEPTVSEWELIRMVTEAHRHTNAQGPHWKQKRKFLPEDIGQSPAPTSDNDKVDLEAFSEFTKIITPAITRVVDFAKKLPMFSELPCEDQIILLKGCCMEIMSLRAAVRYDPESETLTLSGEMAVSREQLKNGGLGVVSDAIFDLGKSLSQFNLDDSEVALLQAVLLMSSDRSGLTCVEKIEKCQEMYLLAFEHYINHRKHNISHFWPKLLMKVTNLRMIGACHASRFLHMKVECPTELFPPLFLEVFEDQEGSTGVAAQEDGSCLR

| Compound | AC50 | outcome |
| --- | --- | --- |
| O=C(O)Cc1cc(I)c(Oc2ccc(O)c(I)c2)c(I)c1 | 0.00602 µM (active) |  |
| O=c1c(-c2ccc(O)cc2)coc2cc(O)cc(O)c12 |  | inactive |
| CC1(C)NC(=O)N(c2ccc([N+](=O)[O-])c(C(F)(F)F)c2)C1=O |  | inactive |
| CC(C)(c1cc(Br)c(O)c(Br)c1)c1cc(Br)c(O)c(Br)c1 |  | inactive |

Tested on: zebrafish Peroxisome Proliferator-activated Receptor gamma (PPARg), gene 557037
Assay: ATG_zfPPARg_XSP2: Attagene TRANS-FACTORIAL Multi-Species (XSP2) HepG2 Assay for zebrafish Peroxisome Proliferator-activated Receptor gamma (PPARg) (AID 2283833);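 further: actives increase reporter signal over DMSO so AC50 reflects activation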
In short: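 HepG2 cells transiently transfected with multiplexed GAL4-UAS reporter units expressing chimeric NR-Gal4 receptors, dosed 24 h. Reporter mRNA quantified by RT-PCR, fluorescent labelling, HpaI digestion and capillary electrophoresis; gain of signal fitted against DMSO.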

| Compound | outcome | AC50 |
| --- | --- | --- |
| O=C(O)Cc1cc(I)c(Oc2ccc(O)c(I)c2)c(I)c1 | inactive |  |
| Cc1c2ccccc2c(C)c2c1ccc1ccccc12 | inactive |  |
| O=c1c(-c2ccc(O)cc2)coc2cc(O)cc(O)c12 | inactive |  |
| CC(C)(c1cc(Br)c(O)c(Br)c1)c1cc(Br)c(O)c(Br)c1 |  | 14.4 µM (active) |

Tested on: turtle Thyroid Hormone Receptor, alpha (TRa), gene 101949057
Assay: ATG_trTRa_XSP2: Attagene TRANS-FACTORIAL Multi-Species (XSP1) HepG2 Assay for turtle Thyroid Hormone Receptor, alpha (TRa) (AID 2283834);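 further: hits raise reporter mRNA over the DMSO baseline so AC50 marks activators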
In short: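 HepG2 cells transiently transfected with GAL4-UAS reporter units for chimeric turtle TRa-Gal4; mRNA measured 24 h after dosing by RT-PCR and capillary electrophoresis fluorescence, gain of signal fitted against DMSO.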

| Compound | AC50 | outcome |
| --- | --- | --- |
| O=C(O)Cc1cc(I)c(Oc2ccc(O)c(I)c2)c(I)c1 | 0.00328 µM (active) |  |
| Cc1c2ccccc2c(C)c2c1ccc1ccccc12 | 39.9 µM (active) |  |
| O=c1c(-c2ccc(O)cc2)coc2cc(O)cc(O)c12 |  | inactive |
| CC1(C)NC(=O)N(c2ccc([N+](=O)[O-])c(C(F)(F)F)c2)C1=O |  | inactive |
| CC(C)(c1cc(Br)c(O)c(Br)c1)c1cc(Br)c(O)c(Br)c1 |  | inactive |
| CC/C(=C(/CC)c1ccc(O)cc1)c1ccc(O)cc1 |  | inactive |

Tested on: not listed separately
Assay: ATG_M_61_XSP2: Attagene TRANS-FACTORIAL Multi-Species (XSP2) HepG2 Assay for M61 Transcription Factor (Internal Marker) (AID 2283835; active means hit-call score of the fitted dose curve at least 0.9, where 1 is the maximum; inactive means score below 0.9;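 further: reporter mRNA of an internal background marker read by RT-PCR and capillary electrophoresis; active means a rise in signal above the DMSO baseline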)
In short: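 Signal was mRNA induction detected as fluorescence after RT-PCR and capillary electrophoresis, analysed in the gain direction with DMSO as baseline. HepG2 cells transiently carrying reporter constructs received chemicals for 24 h.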

| Compound | outcome |
| --- | --- |
| C[C@]12CC[C@@H]3c4ccc(O)cc4CC[C@H]3[C@@H]1CCC2=O | inactive |
| O=C(O)Cc1cc(I)c(Oc2ccc(O)c(I)c2)c(I)c1 | inactive |
| Cc1c2ccccc2c(C)c2c1ccc1ccccc12 | inactive |
| O=c1c(-c2ccc(O)cc2)coc2cc(O)cc(O)c12 | inactive |
| CC(C)(c1cc(Br)c(O)c(Br)c1)c1cc(Br)c(O)c(Br)c1 | inactive |
| CC/C(=C(/CC)c1ccc(O)cc1)c1ccc(O)cc1 | inactive |

Target: zebrafish Thyroid Hormone Receptor beta (TRb), thrb (gene 30607) (UniProt Q9PVE4)
Assay: ATG_zfTRb_XSP2: Attagene TRANS-FACTORIAL Multi-Species (XSP1) HepG2 Assay for zebrafish Thyroid Hormone Receptor beta (TRb) (AID 2283836);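 on AC50: potency for induction of reporter signal above DMSO so agonist direction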
In short: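 Reporter transcripts measured by RT-PCR, 6-FAM labelling, HpaI digestion and capillary electrophoresis after 24 h chemical exposure. Human HepG2 cells carry an exogenous zebrafish TRb-GAL4 chimera; medium included 3 nM 6-alpha-fluorotestosterone plus 1.5 nM norgestrel.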

Sequence of zebrafish Thyroid Hormone Receptor beta (TRb), thrb (gene 30607) (Q9PVE4 whole entry, looked up): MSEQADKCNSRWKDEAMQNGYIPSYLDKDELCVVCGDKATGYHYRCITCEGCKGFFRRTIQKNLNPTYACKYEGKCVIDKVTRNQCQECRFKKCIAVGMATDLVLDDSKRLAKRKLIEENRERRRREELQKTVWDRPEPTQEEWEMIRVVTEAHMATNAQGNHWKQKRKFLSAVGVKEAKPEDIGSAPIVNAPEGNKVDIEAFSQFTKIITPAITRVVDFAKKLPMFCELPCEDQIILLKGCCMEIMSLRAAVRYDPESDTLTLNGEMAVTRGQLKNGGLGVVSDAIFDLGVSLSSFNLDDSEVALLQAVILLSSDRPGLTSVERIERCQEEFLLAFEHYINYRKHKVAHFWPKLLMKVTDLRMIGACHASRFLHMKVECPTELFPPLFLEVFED

| Compound | AC50 | outcome |
| --- | --- | --- |
| O=C(O)Cc1cc(I)c(Oc2ccc(O)c(I)c2)c(I)c1 | 0.504 nM (active) and 5.79 nM (active) |  |
| O=c1c(-c2ccc(O)cc2)coc2cc(O)cc(O)c12 |  | inactive |
| CC1(C)NC(=O)N(c2ccc([N+](=O)[O-])c(C(F)(F)F)c2)C1=O |  | inactive |
| CC(C)(c1cc(Br)c(O)c(Br)c1)c1cc(Br)c(O)c(Br)c1 |  | inactive |
| CC/C(=C(/CC)c1ccc(O)cc1)c1ccc(O)cc1 |  | inactive |
